Among the data in PubChem BioAssay AID588443 (Southern Research Specialized Biocontainment Screening …, 2011) are outcome values, retold here.

Results with a measured potency or affinity are listed apart. Records with an inconclusive call do not appear. Active and inactive are the calls of the source. No rule for the calls is given here.

The assay can be described thus: THP-1 cell cytotoxicity, cytotoxicity control, set 5 (AID 588443). The settings on record: THP-1 cell viability, cytotoxicity CC50; series mostly up to 100 µM.
Consider `COC(=O)CSc1ncnc2c1cnn2-c1ccc(C)cc1C`, for which the result was inactive.

For the compound `CCOC(=O)CSc1ncnc2c1cnn2-c1ccccc1`, the call was inactive.

In the case of `COc1ccc(N2CCN(C(=O)c3ccc(CNc4c(N5CCOCC5)c(=O)c4=O)cc3)CC2)cc1`, the call was inactive.

For `CCOC(=O)CSc1ncnc2c1cnn2-c1ccc(C)cc1C`, the call was inactive.
